The panel holds about 83,000 compounds, 20% with a hit somewhere; the sample as a whole holds those more often.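 For each line, cells grew in 96-well plates with the test compound present at a single concentration for 48 hours.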 Values without a mark were called inactive. Active and inactive are the calls of the source. How the source made its calls: active means growth percent below 10; inactive means the rest.

Common to all, as to assay: NCI-60 one-dose screen, 48 h (100 = growth as untreated, 0 = no growth, -100 = all killed)
Assay [1] deals with 786-0 renal. The settings on record: 10 µM.
In assay [2] the test system is K-562 leukemia. The settings on record: 10 µM.
In assay [3] the test system is MALME-3M melanoma. As to conditions: 10 µM.
Assay [4] deals with RXF 393 renal. The settings on record: 10 µM.
The subject of assay [5] is EKVX NSCLC. The settings on record: 10 µM.
Assay [6] has as its system SN12C renal. The settings on record: 10 µM.
Assay [7] deals with UO-31 renal. As to conditions: 10 µM.
Assay [8] has as its system TK-10 renal. The settings on record: 10 µM.
Assay [9] concerns ACHN renal. The settings on record: 10 µM.
In assay [10] the test system is CAKI-1 renal. The settings on record: 10 µM.
The subject of assay [11] is CCRF-CEM leukemia. As to conditions: 10 µM.
Assay [12] deals with OVCAR-8 ovarian. The settings on record: 10 µM.
In assay [13] the test system is OVCAR-5 ovarian. As to conditions: 10 µM.
Assay [14] deals with OVCAR-4 ovarian. As to conditions: 10 µM.
In assay [15] the test system is SK-OV-3 ovarian. As to conditions: 10 µM.
Assay [16] concerns OVCAR-3 ovarian. The settings on record: 10 µM.
The subject of assay [17] is NCI/ADR-RES ovarian. The settings on record: 10 µM.
The test system of assay [18] is BT-549 breast. The settings on record: 10 µM.
For assay [19], the system named is MCF7 breast. As to conditions: 10 µM.
The test system of assay [20] is MDA-MB-468 breast. The settings on record: 10 µM unless noted.

For the compound `COc1cc2cc(C(=O)N3C[C@@H](CCl)c4c3cc(OC(=O)N3CCN(C)[C@@H]5CSSC[C@H]53)c3ccccc43)[nH]c2c(OC)c1OC`, the growth in [1] was -57.9% (active); in assay [2], -6.55% (active); in assay [3], -92% (active); in [4], -93.8% (active); in [5] it was -86.3% (active); in assay [6], -62.1% (active). In addition, the growth in assay [7] is -52% (active); in assay [8], -28.4% (active); in assay [9] it was -31.2% (active); in assay [10] it was -9.91% (active); in assay [11], -23.1% (active); in assay [12], -30.2% (active). Further, the growth was -20.4% (active) in assay [13]; -54.7% (active) in assay [14]; -26.3% (active) in assay [15]; -9.08% (active) in [16]; -56.1% (active) in assay [17]; -96.4% (active) in assay [18]. Moreover, the growth in assay [19] was -56.2% (active); in assay [20], -86.3% (active).
Consider `O=C(/C=C/c1ccccc1)c1nc2ccccc2n1Cc1ccc(Br)cc1`, for which the growth in [1] is -89.8% (active); in [2], -17.2% (active); in assay [3], -64.7% (active); in assay [4], -94.8% (active); in assay [5] it was -89.2% (active); in assay [6], -58.7% (active). For the same compound, the growth in assay [7] was -94.9% (active); in assay [8], -47.9% (active); in assay [9], -74.5% (active); in assay [10], -19.2% (active); in assay [11], -7.81% (active); in assay [12], -18.5% (active). The growth in [13] is -62.3% (active); in [14], 27%; in assay [15] it was 28.7%; in assay [16] it was -72.5% (active); in [17], -37.4% (active); in assay [18], -69.8% (active). Besides, the growth in assay [19] was -48.7% (active); in assay [20], -93.1% (active).
With `O=C(NC([Se])=NC1CCCCC1)c1ccc2c(c1)OCO2`, the growth was 44.1% in assay [1]; 74.3% in [2]; 57.3% in [3]; 65.9% in assay [4]; 56.8% in assay [5]; 51.9% in [6]. Moreover, the growth in assay [7] was 38.5%; in assay [8], 55.5%; in assay [9] it was 17%; in assay [10], 39.6%; in [11], 35.3%; in assay [12], 37.7%. The growth is 72% in assay [13]; 70.5% in assay [14]; 8.53% (active) in assay [15]; 25.3% in assay [16]; 34.4% in assay [17]; 96.7% in [18]. For the same compound, the growth was 81.6% in [19] and 77.1% in assay [20].
Regarding `O=C(NCCCCC(c1ccc(F)cc1)c1ccc(F)cc1)Nc1ccc([N+](=O)[O-])c(C(F)(F)F)c1`, the growth in [1] is -15% (active); in assay [3] it was -25.8% (active); in assay [4], -41.3% (active); in assay [5], 4.51% (active); in [6], 7.2% (active); in assay [7], 0% (active). The growth in assay [8] was 10%; in assay [9], -2.96% (active); in [10] it was -3.31% (active); in assay [11], -38.8% (active); in [12] it was 5.42% (active); in assay [13] it was 11.8%. Moreover, the growth is 11.5% in assay [14]; -33% (active) in assay [15]; 1.5% (active) in [16]; -4.02% (active) in [17]; -28% (active) in [18]; 1.44% (active) in assay [19]. The growth in assay [20] is -31.7% (active).
For the compound `COc1ccc(/C=C/C(=O)c2nc3ccccc3n2Cc2ccc(Br)cc2)cc1`, the growth in assay [1] is 64.7%; in assay [2] it was 21.1%; in [3] it was 73.1%; in assay [4] it was 83.6%; in [5], 52.5%; in [6] it was 90.4%. For the same compound, the growth is 52.4% in assay [7]; 110% in [8]; 77.5% in [9]; 68% in assay [10]; 18.7% in assay [11]; 77.5% in [12]. Moreover, the growth was 89.6% in assay [13]; 66.1% in assay [14]; 91.7% in assay [15]; 60% in assay [16]; 61.5% in assay [17]; 70.3% in assay [18]. In addition, the growth in [19] was 9.99% (active); in [20], 16.9%.
For the compound `C[C@H]1[C@@H](Oc2ccc(-c3cn(-c4ccnc5cc(Cl)ccc45)nn3)cc2)O[C@@H]2OC3(C)CC[C@H]4[C@H](C)CC[C@@H]1[C@@]24OO3`, the growth in [1] was 35.1%; in assay [2] it was 22.2%; in assay [3], 13.7%; in assay [4], 52.3%; in [5], 29.7%; in assay [6], 24.3%. Also, the growth in assay [7] was 10.7%; in assay [8], 35.4%; in [9], 14.3%; in [10], 25.6%; in [11], 38.8%; in assay [12], 16%. Besides, the growth in assay [13] is 19.2%; in assay [14], 40.9%; in assay [15], 52.3%; in [16] it was 32.7%; in assay [17], 19.6%; in [18] it was 24.9%. Also, the growth in assay [19] was 19.3%; in assay [20], 36.9%.
Regarding `CC[C@]12C=CCN3CC[C@@]4(c5ccc(OC)cc5N(C)[C@H]4[C@@](O)(C(=O)OC)[C@@H]1OC(=O)CCC[P+](C1CCCCC1)(C1CCCCC1)C1CCCCC1)[C@@H]32`, the growth is -16.3% (active) in assay [1]; 3.31% (active) in assay [2]; -96.1% (active) in [3]; -70.3% (active) in assay [4]; 15.4% in assay [5]; -40.5% (active) in assay [6]. Besides, the growth in assay [7] is 76.8%; in [8], -48.6% (active); in assay [9], 32%; in [10], -8.49% (active); in assay [11], -40.9% (active); in [12], 1.19% (active). The growth in assay [13] is 11%; in [14], 17.7%; in [15], -7.72% (active); in [16] it was -48.6% (active); in assay [17], 100%; in assay [18] it was -97.4% (active). Also, the growth is -72.2% (active) in assay [19] and -79.6% (active) in assay [20].
For `CC12OOC(C)(OO1)C2CCC(=O)OCCNc1ccnc2cc(Cl)ccc12` (centres undefined), the growth is -29.3% (active) in [1]; 3.42% (active) in assay [2]; -73% (active) in [3]; -15.7% (active) in [4]; -60.6% (active) in assay [5]; 84.3% in assay [6]. Further, the growth was -97.2% (active) in assay [7]; 66.3% in [8]; -93.8% (active) in assay [9]; -79.4% (active) in [10]; 9.26% (active) in [11]; 68% in assay [12]. Also, the growth was 94.7% in assay [13]; -39.8% (active) in [14]; 95.9% in assay [15]; -65.9% (active) in [16]; 53.2% in assay [17]; 93.1% in [18]. Further, the growth in assay [19] was 24.2%; in assay [20] it was -51.6% (active).

Values taken from PubChem BioAssay (NCI).
